A selection: hits, their analogues and other compounds. The true share with any hit is near 2.2%.
Pin1 inh: human Pin1 inhibition; Q13526; Pin1 FP peptide displacement, HiFluor488, 10 min; Potency, µM (top dose mostly 115 µM), without a hit: at the top dose activity, negative = inhibition, hits mostly inhibitors; hit rate 0.009% among 390,000; AID 504891; active means well fitted inhibition curve with a large enough effect in the polarisation, with a control signal flat, not every such curve was filed as active; inconclusive means small, poorly fitted or top-dose-only effect, or effect the other way, or a change in a side signal; inactive means no such curve, though single readings can be large or run the other way; the % refers to the polarisation; further: on the % scale 0 is the no-effect control and ±100 the full control effect
Target sequence (Q13526 whole entry, looked up): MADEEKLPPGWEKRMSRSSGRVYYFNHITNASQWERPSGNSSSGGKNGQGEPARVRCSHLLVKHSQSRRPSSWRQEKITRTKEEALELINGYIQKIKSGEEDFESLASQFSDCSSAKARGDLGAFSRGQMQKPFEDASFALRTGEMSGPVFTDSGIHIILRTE
Nrf2 activator: Nrf2 pathway activation. AREc32 ARE-luciferase reporter (MCF7-derived line), luminescence, 24 h. Potency, µM (highest dose often 46.1 µM), inactives show at the highest dose activation, most hits filed as activators. hit rate 0.31% among 410,000. AID 624171; further: % of control where 0% means no effect; nearly all actives have a fitted effect of over 65% in size
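Reporter line AREc32 (ARE-Fluc), seeded overnight in OPTI-MEM with 5% FBS; compound pin-transferred, 24 hr at 37 deg C, 5% CO2; luminescent read-out.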
Nrf2 inh: inhibitors of Nrf2 signaling; Potency, µM (highest dose often 46 µM), for the others: at the highest dose activity change, negative = inhibition, actives largely listed as inhibitors; AID 504444; hit rate 2.1% among 360,000; A549 ARE-Fluc reporter, luciferase luminescence, 18-24 h; further: on the % scale 0 is the no-effect control and ±100 the full control effect; nearly all actives have a fitted effect of over 60% in size
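Cells were seeded and rested 2 h, then exposed to compounds for 18-24 h. CellTiter-Fluor was read first as a viability measure. BugLite was added 15 min before the final luminescent read of ARE-luciferase activity in A549 cells.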
A549 tox-1: A549 cytotoxicity, counter-screen for Nrf2 inhibitors; hit rate 0.16% among 390,000; A549 ARE-Fluc cells, CellTiter-Fluor viability, 18-24 h; Potency, µM (series often up to 46 µM), without a hit: at the top dose activity change, negative = cytotoxicity, usual class: inhibitors; AID 504648; further: on the % scale 0 is the no-effect control and ±100 the full control effect
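A549 ARE_Fluc cells in 5% FBS OPTI-MEM were exposed to compounds in concentration-response for 18-24 h at 37 deg C. Viability was read by CellTiter-Fluor fluorescence (Ex 405/Em 525) after 30 min, before the luciferase read.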
FLuc enzyme inh: firefly luciferase inhibition, Nrf2 hit validation; shares compounds with Nrf2 inh; Potency, µM (top dose mostly 57.5 µM), without a hit: at the highest dose activity change, negative = inhibition, usual class: inhibitors; purified firefly luciferase, luminescence inhibition; hit rate 4% among 1,400; further: on the % scale 0 is the no-effect control and ±100 the full control effect; nearly all actives have a fitted effect of over 65% in size
Target sequence (P08659 whole entry, looked up): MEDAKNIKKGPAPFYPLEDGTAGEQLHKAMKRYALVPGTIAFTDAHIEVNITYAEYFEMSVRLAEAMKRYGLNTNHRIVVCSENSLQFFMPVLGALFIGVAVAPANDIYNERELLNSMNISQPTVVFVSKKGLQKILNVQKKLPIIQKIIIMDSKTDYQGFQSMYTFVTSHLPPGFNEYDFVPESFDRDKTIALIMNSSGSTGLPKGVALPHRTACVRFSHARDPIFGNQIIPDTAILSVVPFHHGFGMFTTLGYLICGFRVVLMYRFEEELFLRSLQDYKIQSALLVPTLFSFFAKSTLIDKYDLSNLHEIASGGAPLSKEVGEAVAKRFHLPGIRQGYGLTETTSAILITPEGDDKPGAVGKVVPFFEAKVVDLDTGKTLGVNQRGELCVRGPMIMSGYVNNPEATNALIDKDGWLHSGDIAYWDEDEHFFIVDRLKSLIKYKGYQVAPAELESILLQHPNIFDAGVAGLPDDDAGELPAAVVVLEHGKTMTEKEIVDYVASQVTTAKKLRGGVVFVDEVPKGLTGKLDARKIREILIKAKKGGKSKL
A549 tox-2: toxic to A549 ARE-Fluc cells in Nrf2 counterscreen; A549 ARE-Fluc cells, cytotoxicity counterscreen; hit rate 2% among 1,400; Potency, µM (titrated, usually from 46.1 µM), inactives show at the top dose activity change, negative = cytotoxicity, most hits filed as inhibitors; AID 720523; shares compounds with Nrf2 inh;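 further: cells exposed to compounds for 18 to 24 hours; on the % scale 0 is the no-effect control and ±100 the full control effect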
Nrf2 ARE inh: Nrf2 inhibition confirmed, A549 ARE-luciferase. AID 720524. A549 ARE-firefly luciferase reporter, luminescence. Potency, µM (doses to about 46.1 µM), without a hit: at the top dose activity change, negative = inhibition, actives largely listed as inhibitors. hit rate 74% among 1,400. shares compounds with Nrf2 inh; further: on the % scale 0 is the no-effect control and ±100 the full control effect; nearly all actives have a fitted effect of over 65% in size
* marks the source's active call; other numbers are inactive results; ? = inconclusive; · = no result given. Unless noted, the call rests on the fitted dose curve; in most records, active means well fitted curve in the direction sought with a large enough effect; inconclusive means small, poorly fitted or top-dose-only effect, or another doubt; inactive means no such curve, though single readings can be large; an effect the other way counts as inactive or inconclusive. Potency means the concentration at half of the fitted maximal effect.

SMILES	Pin1 inh	Nrf2 activator	Nrf2 inh	A549 tox-1	FLuc enzyme inh	A549 tox-2	Nrf2 ARE inh
CCCNC(=O)COC(=O)c1ccccc1C(=O)c1ccc(Cl)c([N+](=O)[O-])c1	?	?	-19%	1%	·	·	·
COc1cccc(C(=O)Nc2cccc(C(=O)NCC(C)C)c2)c1	-4%	1%	14%	-1%	·	·	·
Cc1ccc(-n2nc(CO)c(C(=O)NC(C)c3ccccc3)n2)cc1C (stereo not drawn)	0%	1%	?	1%	·	·	·
S=C(NCCCc1cnc[nH]1)NCCCN(CCc1ccc(Cl)cc1)c1ccc(Br)cn1	9%	·	15%	24%	·	·	·
O=[N+]([O-])c1cccc2nc3ccccc3c(NCCCn3ccnc3[N+](=O)[O-])c12	2%	13%	0.15µM*	?	?	?	·
Cc1cnc2ccc3ccccc3c2c1C	·	·	·	·	?	-27%	6.5µM*
COC(=O)c1ccc(NC(=O)CSc2ccc(-c3cccs3)nn2)cc1	-1%	3%	9%	9%	·	·	·
CCN(C(=O)CCS(=O)(=O)c1cc2[nH]c(=O)c(=O)[nH]c2cc1C)c1ccccc1	11%	-1%	16%	1%	·	·	·
COc1ccc(NC(=O)C2=C(C)Nc3nc(SCc4ccc(Cl)cc4)nn3C2c2cccc(OC)c2OC)cc1 (stereo not drawn)	4%	-1%	-6%	-9%	·	·	·
COc1ccccc1N1CCN(C(=S)Nc2ccc(S(=O)(=O)N3CCOCC3)cc2)CC1	0%	3%	?	-18%	·	·	·
COc1ccc(/C(N)=N/OC(=O)c2cccs2)cc1OC	-8%	?	?	-12%	·	·	·
Cc1cc(NS(=O)(=O)c2ccc3c(c2)CCC(=O)N3)ccc1F	-3%	·	?	-3%	·	·	·
CN1C(C(=O)c2ccccc2)=C(OC(=O)c2ccc(Br)cc2)c2ccccc2S1(=O)=O	13%	0%	?	?	·	·	·
COc1cc(S(=O)(=O)NCc2ccncc2)ccc1Br	0%	-1%	3.3µM*	-16%	-2%	-2%	3.7µM*
Cc1ccc(-c2nn3c(=O)cc(CN4CCN(C(=O)c5ccc(C(C)(C)C)cc5)CC4)nc3s2)cc1	-1%	1%	·	4%	·	·	·
Cc1cc(C)cc(NS(=O)(=O)c2ccc3c(c2)c(=O)n(C)c(=O)n3C)c1	0%	-1%	8.2µM*	-22%	2%	-13%	7.3µM*
Cc1c(CC(=O)N2CCCCC2)c(=O)oc2cc3occ(C(C)(C)C)c3cc12	-3%	-1%	17%	-2%	·	·	·
COc1ccc2c(Sc3ccccc3)c(C(=O)NCc3cccc(OC)c3OC)[nH]c2c1	34%	3%	9.2µM*	-3%	-9%	-8%	-1%
Cc1ccc(F)cc1NC(=O)N1CCN(c2ccnc3cc(Cl)ccc23)CC1	0%	-1%	9.2µM*	-17%	-1%	-3%	9.2µM*
CC(=O)Nc1ccc(SCC(CC(C)C)N2CCN(CCc3ccccc3)CCC2=O)cc1 (stereo not drawn)	4%	·	-11%	-6%	·	·	·
COc1ccc(CCNc2ncnc3sccc23)cc1OC	18%	1%	0.58µM*	-6%	-20%	1%	0.52µM*
COc1cccc(CNC(=O)c2ccc3c(c2)N(C)C(=O)C2CCCCN32)c1 (stereo not drawn)	0%	9%	·	8%	·	·	·
O=C(Nc1cccc(S(=O)(=O)Nc2ccc(Cl)cc2)c1)c1ccc(Cl)nc1	-2%	0%	3.3µM*	?	-16%	-22%	4.1µM*
COc1ccccc1CNc1ncnc2sccc12	9%	5%	3.3µM*	-2%	-13%	-9%	4.1µM*
CN(C)c1cc[n+](CC(=O)Nc2ccc(Cl)c([N+](=O)[O-])c2)cc1	3%	0%	4.6µM*	-3%	0%	-5%	8.2µM*
SMILES	Pin1 inh	Nrf2 activator	Nrf2 inh	A549 tox-1	FLuc enzyme inh	A549 tox-2	Nrf2 ARE inh
CCCC(C)C(=O)Nc1nc(C)c(-c2csc(Nc3ccccc3OC)n2)s1 (stereo not drawn)	?	4%	-21%	-3%	·	·	·
O=C(Oc1ccccc1F)c1nc(SCc2ccccc2F)ncc1Cl	-4%	-1%	19%	0%	·	·	·
Clc1ccc(-c2noc(CSc3nnc(-c4ccncc4)n3-c3ccccc3)n2)cc1	3%	3%	2.3µM*	?	-9%	-9%	13µM*
COC(=O)C1=C[C@@H](C(=O)OC)C2C3=C(C(=O)[C@]2(CC(C)C)NC(=O)c2ccccc2)[C@H](C)n2c(=O)n(C)c(=O)n2[C@@H]3C1 (stereo partly drawn)	-11%	·	6%	1%	·	·	·
COc1ccc2c(/C=C/c3cc[n+](C)cc3)c[nH]c2c1	?	1%	1.3µM*	?	4%	?	1.6µM*
Cc1nc(CN(C)C(=O)c2cc(COc3ccc4ncccc4c3)on2)cs1	-6%	0%	2.9µM*	-15%	-17%	-5%	-42%
O=C(Nc1ccc(N2CCOCC2)cc1)c1ccc(Cl)c(S(=O)(=O)N2CCCC2)c1	15%	1%	9.2µM*	0%	-2%	-3%	7.3µM*
CCCCn1c(CN2CCN(c3ccccc3)CC2)nc2c1c(=O)n(C)c(=O)n2C	-6%	0%	4.1µM*	?	2%	-12%	15µM*
CCOc1ccc(OCC)c(Nc2nc3ccc(Cl)cc3n3cnnc23)c1	23%	5%	11%	1%	·	·	·
CCOc1cccc2cc(C(=O)Oc3ccc(OC)cc3)c(=O)oc12	-5%	3%	0%	0%	·	·	·
Cc1c(Cl)cccc1NC(=O)Cn1cc(C(=O)C2CCCCC2)c2ccccc21	33%	0%	2.9µM*	-21%	0%	-16%	·
CC(=O)OCC(=O)C1(O)CCC2C3CCC4=CC(=O)C=CC4(C)C3C(O)CC21C (stereo not drawn)	-2%	0%	0.029µM*	-1%	1%	-6%	0.058µM*
CC[n+]1ccc(/C=C/c2c[nH]c3ccccc23)cc1	?	5%	1.3µM*	?	-1%	?	4.6µM*
O=[S+]([O-])(c1ccc2c(c1)OCCO2)N1CCN([S+](=O)([O-])c2ccc(F)cc2Cl)CC1	1%	·	-20%	1%	·	·	·
Cc1ccc(S(=O)(=O)N2CCc3cc(C(=O)N(C)Cc4ccccc4)ccc32)cc1	18%	4%	?	0%	·	·	·
O=C1CCCCCN1C(=O)c1ccccc1	-7%	-1%	-3%	-2%	·	·	·
N#Cc1c(C(F)(F)F)cc(-c2cccs2)nc1SCc1ccc(F)cc1	0%	3%	11%	5%	·	·	·
COc1ccc(C)cc1NC(=O)C1CCC(CNS(=O)(=O)c2ccc3c(c2)CCCC(=O)N3)CC1 (stereo not drawn)	-4%	1%	7.3µM*	?	1%	1%	7.3µM*
CCC(c1nnnn1Cc1ccccc1)N(Cc1ccccc1)Cc1cc2cc(C)ccc2[nH]c1=O (stereo not drawn)	1%	·	4.1µM*	?	0%	-28%	?

From PubChem
